Measurements: PubChem BioAssay AID624342 (National Center for Advancing Translational Sciences (NCATS), 2012)
The source made the active and inactive calls. The call rests on the fitted dose curve.

assay: qHTS for Inducers of the Endoplasmic Reticulum Stress Response (ERSR) in Human Glioma: Hit Validation; details: U87-MG GRP78 promoter luciferase reporter, 16 h
Source text: Primary protein unfolding takes place for many diseases, including diabetes and hypoxia, , and triggers a reaction in the cells called ER stress response (ERSR). ). ERSR is designed as a repair mechanism, but ultimately leads to cell death via apoptosis if conditions triggering protein unfolding persist (1). The molecular clue to ERSR activation is the enhancement of the expression of key molecular chaperones, including the glucose regulated protein (GRP) 78. GRP78 is the main sensor for protein folding and the main actuator of the ERSR. In a collaboration between the Southern Research Institute and the NIH Chemical Genomics Center, a cell based screen was developed that reliably uses GRP78 as a sensor to identify small molecules as inducers of ERSR. In resting conditions, GRP78 binds proteins and acts as a natural repressor. Once unfolded proteins are present in the ER, GRP78 releases some of the repressors and binds to the unfolded proteins. The release of the repressors executes the ERSR program. Using a human glioma cell line in a miniaturized, luminescent format, a high-throughput screen was developed to identify actuators of the ERSR. In this assay, the hits identified from primary screen are re-run using the same protocol. NIH Chemical Genomics Center [NCGC] NIH Molecular Libraries Probe Centers Network [MLPCN] MLPCN Grant: DA031669 Assay Submitter (PI): Maurizio Grimaldi, Southern Research Institute (1) Soboloff, J. and S. A. Berger (2002). "Sustained ER Ca2+ depletion suppresses protein synthesis and induces activation-enhanced cell death in mast cells." J Biol Chem 277(16): 13812-20.
Stable transfected human glioma cell line, U87-MG, are dispensed at density 1000 cells/well into Greiner white solid bottom 1536-well assay plates. […] The assay plates will be incubated for 16 hours and developed by adding appropriate quantities of the Promega Bright Glo reagent. The plates will be incubated at room temperature for 10 minutes prior to being transferred into a ViewLux high-throughput CCD imager (PerkinElmer), wherein end-point measurements of luminescence are acquired.

Potency, active:
CC(=O)N1CCOc2cc(S(=O)(=O)Nc3c(C)cccc3C(C)C)c(Cl)cc21 30 µM
Cc1ccc(-c2cc(NC(=O)C(C)Oc3ccc(C)c(C)c3)on2)cc1 (stereo not drawn) 30 µM
CC(C)Cc1nn2c(=O)cc(COC(=O)CNC(=O)c3ccc(C(C)(C)C)cc3)nc2s1 30 µM
